Rows were chosen to be rich in hits. Some 21% of all compounds tested hit in one or more screens of this group.
Pf growth 48h: Primary qHTS for delayed death inhibitors of the malarial parasite plastid, 48 hour incubation; 310,000 compounds, 5.9% hits; Potency, µM (doses to about 28.7 µM), for the others: top-dose activity change, negative = inhibition, usual class: inhibitors; AID 504832, 2011; P. falciparum luciferase growth in erythrocytes, 48 h; note: potency is the fitted concentration of half-maximal effect; % is set by controls: 0 for no effect and ±100 for the full control effect
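Luciferase-expressing P. falciparum in infected erythrocytes (2% hematocrit, 0.1% parasitemia final) in RPMI 1640/0.5% Albumax were exposed to compound for 48 hours at 37 C, 5% CO2; growth read as luminescence.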
Shiga inhibitor: A qHTS for Small Molecule Inhibitors of Shiga Toxin. 290,000 compounds, 9.2% hits. Vero cells, Shiga toxin protein synthesis inhibition reporter. AID 2315, 2010. inhibition, % at 38.7 µM; in the data active = inhibition mostly above about 28%, no sharp cut-off; inactive = mostly below about 43%; note: 0% is about no effect
Pf growth 96h: Primary qHTS for delayed death inhibitors of the malarial parasite plastid, 96 hour incubation. P. falciparum luciferase reporter growth, 96 h. Potency, µM (doses to about 28.7 µM), without a hit: at the highest dose activity change, negative = inhibition, hits mostly inhibitors. 320,000 compounds, 6.9% hits. AID 504834, 2011; note: potency is the fitted concentration of half-maximal effect; % is set by controls: 0 for no effect and ±100 for the full control effect
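Luminescence readout: decreased luciferase signal marks inhibited growth of reporter-expressing P. falciparum in infected red cells (2% hematocrit, 0.05% parasitemia final), exposed to compound two generations (96 h, 37 C, 5% CO2).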
Cycloheximide cs: Cycloheximide Counterscreen for Small Molecule Inhibitors of Shiga Toxin; cell reporter, cycloheximide protein synthesis inhibition counterscreen; max response, %; 300,000 compounds, 12% hits; in the data active = max response mostly above about 13%, no sharp cut-off; inactive = mostly below about 14%; note: read at 38.3 µM for the half of the compounds with a filed dose; 0% is about no effect
The depositor's hits bear a star; i = inactive; ? = inconclusive; · = no result shown. Unless noted, calls come from the whole dose curve; as a rule, active = well fitted inhibition curve with a large enough effect; inconclusive = small, poorly fitted or top-dose-only effect, or another doubt; inactive = no such curve, though single readings can be large or run the other way.

SMILES | Pf growth 48h | Shiga inhibitor | Pf growth 96h | Cycloheximide cs
Cc1cc2nc(N3CCN(C(=O)c4cccs4)CC3)sc2cc1C | 8.8% | · | 17.0% | ·
CCOc1ccc2nc(N3CCC(C(=O)Nc4nnc(CC)s4)CC3)sc2c1 | 4.8% | 166.6* | -17.6% | 81.4*
O=C(O)C1CCCCC1C(=O)NCc1ccc(Cl)c(Cl)c1 (stereo not drawn) | 37.2% | 5.1 | ? | 9.9
C=C(C)CSc1nc2sc3c(c2c(=O)n1C1CCCCC1)CCN(C)C3 | 1.47µM* | -13.4 | 1.04µM* | -1.6
O=C(Nc1ccc(Br)cc1F)c1ccc2nsnc2c1 | 134.4% | 62.1* | 25.5% | 32.7*
COc1cc(C(=O)Nc2ccc(NC(=O)c3cccc(Cl)c3)nc2)cc(OC)c1OC | 2.62µM* | 29.3 | 74.0% | 4.3
C#CCn1ccc(O)c(Cc2c(F)cccc2Cl)c1=O | 10.7% | 4.7 | 16.2% | 14.6
COc1ccccc1CCC(=O)OCC(=O)Nc1c(C)nn(-c2ccccc2)c1C | 0.7% | · | 2.3% | ·
COc1ccc(OCCCn2cc(/C=C3/C(=N)N4C=C(C)SC4=NC3=O)c3ccccc32)cc1 | 38.0% | 35.9* | -6.9% | 35.0*
COc1ccc(/C=N/NC(=O)CNC(=O)c2ccc3c(c2)OCCO3)c(C(=O)O)c1OC | 35.6% | -2.1 | 69.5% | 10.1
C=CCc1c(C)c(C#N)c2nc3ccccc3n2c1N1CCCCC1 | ? | 5.6 | 1.85µM* | -2.1
CC(C)(C)C(=O)NNC(=O)COc1ccc2ccccc2c1Br | 5.9% | 9.9 | 2.33µM* | -2.5
CC(=O)c1sc(-c2ccccc2)cc1N | 62.2% | 35.2 | 92.8% | 14.1
Cc1ccc(S(=O)(=O)Nc2c(NC3CCCCC3)c3ccccc3oc2=O)c(C)c1 | -29.3% | 9.0 | ? | -1.2
CC1CCCN(C(=O)CN2C(=O)CSc3ccc(S(=O)(=O)N4CCOCC4)cc32)C1 (stereo not drawn) | -16.6% | 1.6 | 2.5% | 8.1
COc1cccc(OC)c1C(=O)Nc1ccc(CN2CCOCC2)cc1 | -8.6% | -13.6 | 21.5% | -1.6
COc1cccc(C(=O)O/N=C(\N)c2ccccn2)c1 | 4.6% | -14.6 | -11.1% | -9.2
Cc1ccc(-c2n[nH]c(Cc3ccccc3)n2)cc1 | 115.8% | 74.5* | 174.8% | 48.6*
O=c1cc2c(nn1Cc1c(Cl)cccc1Cl)-c1ccccc1CC2 | · | -5.9 | 5.22µM* | 0.3
O=C(Nc1ccc(-c2csc(Nc3cccc(C(F)(F)F)c3)n2)cc1)c1ccccc1 | ? | -0.4 | ? | -2.6
Cc1ccc(S(=O)(=O)N2CCN(C(=O)c3ccc(S(=O)(=O)N4CCCC4)cc3)CC2)cc1 | ? | -2.2 | 7.38µM* | 6.6
C/C(=N\NC(=O)c1ccc(NS(=O)(=O)c2cccs2)cc1)c1ccc2c(c1)OCO2 | -1.0% | -5.5 | 2.3% | 7.5
O=C(NCCN1CCOCC1)c1sc2cc(Cl)ccc2c1Cl | 50.6% | 45.0* | 14.1% | 17.3*
COc1ccc(CNC(=O)CN(C(=O)CCC(=O)Nc2nccs2)c2ccc(C)cc2)cc1 | ? | 24.0 | 7.38µM* | -1.5
CCCCOc1ccc(C(=O)N2CCN(c3ncccn3)CC2)cc1 | ? | · | ? | 6.7
SMILES | Pf growth 48h | Shiga inhibitor | Pf growth 96h | Cycloheximide cs
C[C@H]1NC(=O)[C@@]2(C)[C@@H](c3ccccc3)[C@H]3COc4ccccc4[C@@H]3N2C1=O | 14.0% | · | 24.5% | ·
Cc1ccc(-c2csc3ncnc(N4CCN(c5ccccc5O)CC4)c23)cc1 | 9.28µM* | -0.8 | 10.4µM* | -1.8
O=C(/C=C/c1ccccc1Cl)Nc1cccc(O)c1 | 278.3% | 78.4* | 375.3% | 26.0*
Nc1nc(CN2CCN(Cc3ccccc3)CC2)nc(Nc2ccccc2)n1 | ? | -3.4 | 13.1µM* | 5.3
CCOc1cc(N2CCOCC2)c(OCC)cc1NC(=O)CN1CCCC(C)C1 (stereo not drawn) | ? | -5.6 | ? | 14.8*
CN(C)c1ccc(C(=O)OCC(=O)N2CCCC2)cc1 | 40.0% | 53.4* | 78.0% | 31.9*
COC(=O)c1sc(NC(=O)COc2ccccc2OC)nc1C | 19.9% | -4.1 | 228.2% | -3.2
O=C(NCc1cccnc1)C1COc2ccccc2O1 (stereo not drawn) | -1.8% | -7.6 | ? | -2.4
COC(=O)C1CCN(C(=O)/C=C/c2ccccc2)CC1 | 252.6% | 41.3* | ? | 18.0
CSc1nc2sc3c(c2c(=O)n1C)CCC3 | 1.8% | 2.4 | 66.5% | -1.3
CCc1ccc(NC(=O)C2CCN(S(=O)(=O)c3cnc[nH]3)CC2)cc1 | ? | -7.9 | 13.1µM* | -0.5

Assay outcomes as filed in PubChem.
